Screening results deposited in PubChem by several laboratories.
Cdc25B inh: inhibitors of Cdc25B phosphatase catalytic domain, primary screen, biochemical, OMFP fluorescence. M-phase inducer phosphatase 2 (Homo sapiens), P30305. recombinant Cdc25B, OMFP fluorescence Ex485/Em525. inhibition, %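 (compounds tested at 10 µM final in the well)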. actives 0.1% (n = 65,000). AID 368, 2006; in the data active = inhibition above about 50%
Target sequence (P30305 whole entry, looked up, the tested form may be a part): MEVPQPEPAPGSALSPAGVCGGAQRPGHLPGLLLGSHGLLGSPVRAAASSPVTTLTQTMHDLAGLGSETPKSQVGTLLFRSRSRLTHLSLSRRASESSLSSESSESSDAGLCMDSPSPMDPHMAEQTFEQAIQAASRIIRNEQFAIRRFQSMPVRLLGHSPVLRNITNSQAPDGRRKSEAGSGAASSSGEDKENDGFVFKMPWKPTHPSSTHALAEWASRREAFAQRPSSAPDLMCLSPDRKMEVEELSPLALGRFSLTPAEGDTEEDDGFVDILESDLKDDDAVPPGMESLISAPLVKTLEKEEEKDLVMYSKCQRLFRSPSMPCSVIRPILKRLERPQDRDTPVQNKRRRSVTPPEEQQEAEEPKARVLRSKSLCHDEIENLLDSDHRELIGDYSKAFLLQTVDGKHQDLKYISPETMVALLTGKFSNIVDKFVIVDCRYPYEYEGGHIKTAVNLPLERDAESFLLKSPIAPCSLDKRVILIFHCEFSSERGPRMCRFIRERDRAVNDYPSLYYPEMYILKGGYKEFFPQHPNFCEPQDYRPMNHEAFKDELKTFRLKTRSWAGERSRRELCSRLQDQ
M1 antag: antagonists of rat M1 muscarinic receptor. AID 628, 2007. B-score at 10 µM. CHO-M1 cells, Fluo-4 calcium, ACh EC80 antagonist mode; active compounds read low. Muscarinic acetylcholine receptor M1 (Rattus norvegicus), P08482. actives 3.4% (n = 64,000);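 active = calcium fluorescence response, raw or row-and-column corrected B-score, differing from the plate sample mean either way at a set confidence level, mostly lower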
Hsp90 inh: tumor Hsp90 inhibitors, primary screen, cell lysate, fluorescence polarization, NCI-N417 lysate; Heat shock protein HSP 90-alpha (Homo sapiens), P07900; Cy3B-geldanamycin FP displacement; actives 0.35% (n = 64,000); AID 429, 2006; inhibition, % at 30 µM;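 active = inhibition above 50%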;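 also: 0% = tracer plus lysate wells and 100% = tracer alone without lysate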
MMP13 inh: human MMP13 inhibitors, primary screen, biochemical, FRET peptide cleavage | MMP-13 fTHP FRET cleavage, Mca fluorescence | AID 570, 2006 | actives 0.07% (n = 65,000) | inhibition, % at 4 µM | Collagenase 3 (Homo sapiens), P45452;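 active = inhibition above the mean of compound-free control plate wells plus 3 SD, cut at about 14% in these data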;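 also: 0% = DMSO wells and 100% = wells with reference MMP-13 inhibitor after basal subtraction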
MKP-1 inh: MKP-1 phosphatase inhibitors, primary screen, biochemical, in vitro; inhibition, %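 (compounds tested at a single concentration somewhere between 10 and 100 µM)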; actives 0.15% (n = 65,000); Dual specificity protein phosphatase 1 (Homo sapiens), P28562; recombinant MKP-1, OMFP hydrolysis fluorescence;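 active = inhibition above about 50%, limit read from the data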;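 also: 0% = DMSO max control wells and 100% = wells with enzyme stopped by NaOH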
M1 ag: M1 muscarinic receptor agonists, primary screen, CHO-M1 cells, Fluo-4 calcium, agonist mode. Muscarinic acetylcholine receptor M1. Fluo-4 calcium fluorescence; active compounds read high. B-score at 10 µM. actives 3% (n = 64,000). AID 626, 2007;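 active = fluorescence rise, raw or as B-score row- and column-corrected plate score, outside the 99.7% band of its plate's samples, either direction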
The depositor's hits bear a star; x = no result shown. Rows were chosen to be rich in hits. Some 6.1% of all compounds tested hit in one or more screens of this group.

SMILES	Cdc25B inh	M1 antag	Hsp90 inh	MMP13 inh	MKP-1 inh	M1 ag
CC(N)=O	x	x	1	x	x	x
Cc1[nH]c2ccc(Br)cc2c(=O)c1CN1CCCCC1	5	-0.11	2	-8	29	-0.13
Cc1ccc(C2CC(c3ccco3)n3ncnc3N2)cc1 (configuration not stated)	x	-0.83	x	x	x	-1
O=C(NC1=NCCS1)c1ccc(OCC2CCCO2)cc1 (configuration not stated)	55*	0.38	1	0	1	1.1
CCCc1[nH][nH]c(=O)c1C(c1ccccc1)C(C#N)C#N (configuration not stated)	-8	1.2*	2	4	14	0.024
N#Cc1cc2cc3c(cc2nc1N1CCOCC1)OCO3	2	-1.9	-10	-195	13	0
Cc1ccc(NC(=O)CCC(=O)O)cc1F	0	0.2	0	-3	10	0.23
CC(C)c1ccc(O)c(NC(=O)c2ncn[nH]2)c1	9	2.3*	5	-1	-1	0.2
COc1nc(Nc2nc3ccccc3c(=O)[nH]2)nc2ccc(C)cc12	10	-2.1*	0	0	23	1.5
CCOC(=O)c1sc2nc(NC(=O)c3cccs3)sc2c1C	3	-2.3	63*	3	12	-0.5
COCCn1c(-c2ccc(Cl)cc2)cnc1SCC(=O)NCc1cccs1	-24	-0.039	-3	5	-14	0.76
CN(C)c1nc2n(c(=O)n1)C(C#N)CS2 (configuration not stated)	-15	3*	-2	6	-17	-0.059
O=C(CCCN1CCOCC1)c1ccc2c(c1)OCCO2	2	-1.7	-3	0	-16	-0.066
Cc1cc(NC(=O)CS(=O)(=O)c2cn(Cc3cccc(F)c3)c3ccccc23)no1	-13	3.6*	11	1	-1	1.7
COc1ccc(C(=O)NCc2nnc(SCC(=O)N3CCCCC3)o2)cc1OC	-11	-0.38	-3	4	8	-0.14
O=C(Nc1ccc2c(c1)OCO2)C1CCN(S(=O)(=O)c2cccs2)CC1	-6	0.25	-3	9	19	-0.14
CC(C)(C)SCCNC(=O)c1ccc(NS(C)(=O)=O)cc1	4	-0.45	0	0	-5	2.1
COc1cc(OC)c(C2CC(=O)N3CN(C)CSC3=C2C#N)cc1OC (configuration not stated)	-4	0.66*	-2	1	12	-0.56
CC(C)Oc1ccc(CSc2nnc3n(C)c(=O)c4c5c(sc4n23)CCCC5)cc1	-6	-0.097	3	-1	13	0.023
COc1cccc(-c2cc(C(=O)Nc3cc(OC)c(OC)c(OC)c3)no2)c1	0	-1.2	-1	1	25	2.4*
CCCCOC(=O)C1C2C=CC3(CN(CCc4ccccc4)C(=O)C13)O2 (configuration not stated)	-9	-0.033	x	x	7	-1.2
COC(=O)C1=C(C)N=C2SCCC(=O)N2C1c1cccs1 (configuration not stated)	54*	-0.21	-4	5	6	-0.057
Cn1c(N2CCN(c3ccccn3)CC2)nc2c1c(=O)n(Cc1ccccc1Cl)c(=O)n2C	-25	0.85	0	-9	-10	-0.04
CCN(CC)c1ccc2cc(C(=O)Nc3cccnc3N3CCOCC3)c(=O)oc2c1	-4	-0.39	x	8	8	7.7*
O=C(OCCCN1CCCCC1)c1ccc(O)cc1	57*	0.49	-11	0	-32	0.36
SMILES	Cdc25B inh	M1 antag	Hsp90 inh	MMP13 inh	MKP-1 inh	M1 ag
Cc1cccc(N2CCN(S(=O)(=O)c3ccc4c(c3)CCN4C(=O)CCC(=O)O)CC2)c1C	9	-0.47	-2	-9	51*	-1.4
Cn1ccnc1SCC(=O)c1ccc(Br)cc1	2	0.17	-3	-1	-20	1.1
Cc1ccc(NC(=O)c2cccc(N3C(=O)CCC3=O)c2)nc1	-2	0.6	-8	-2	-5	-0.83
Cc1cc(NC(=O)CCCOc2ccc(Cl)cc2Cl)no1	64*	-0.31	-3	3	8	1
CCCn1cnc2c1c(=O)n(CCCCC(C)=O)c(=O)n2C	x	x	4	x	x	x
Nc1nonc1N1CCCCC1	3	-2	72*	0	-17	-0.33
N/C(=N\c1nc2ccccc2o1)NC(=O)c1ccccc1NC(=O)c1ccccc1	7	-0.11	-4	-6	-24	2.4
CCS(=O)(=O)Nc1ccc(-c2ccc(NS(=O)(=O)CC)c(OC)c2)cc1OC	-29	0.03	-7	-10	3	-0.43
CCCCNC(=O)N1CCOCCOCCN(C(=O)NCCCC)CCOCCOCC1	-3	-0.58	-3	3	-18	-0.21
CCOC(=O)CS(=O)(=O)c1nc(-c2ccc(F)cc2)cc(C(F)(F)F)n1	-2	0.051	3	-6	15	4.4*
CCOC(=O)c1ccccc1NC(=O)CN(c1ccccc1)S(=O)(=O)N(C)C	-7	0	0	2	-7	0.8
CCN(CC)CCCC(C)Nc1cc(O)cc2cccnc12 (configuration not stated)	x	x	138*	x	x	x
CCOc1ccccc1Oc1c(C)oc2c(CN3CCN(CCO)CC3)c(O)ccc2c1=O	-9	0.094	-1	-268	3	0.14
O=C(Cn1cc2c(n1)CCCC2)NCCCN1CCN(c2ccccc2F)CC1	-15	-1.4	-4	5	-4	-1.1
COc1ccc(OC)c(N(CC(=O)NCc2cccnc2)S(C)(=O)=O)c1	-9	0.24	-1	3	1	0
Clc1ccc(OCCn2ccnc2)c2ccccc12	-22	-0.16	-2	1	6	0.017
Cc1c(C(=O)Nc2ccc(F)cc2)oc2ccc(S(=O)(=O)N3CCCC3)cc12	5	0.61	-2	3	8	0.26
CN1CCN(S(=O)(=O)c2ccc(N(C)Cc3cccs3)nc2)CC1	8	-0.067	2	-10	-9	-0.41
CCN1CCN(Cc2ccc(OC)c(OCc3ccccc3)c2)CC1	-17	1	0	5	2	1.2
CCCCSc1nc2c(cnn2-c2ccc(Cl)cc2)c(=O)[nH]1	10	0.25	0	0	12	5.6*
CCCn1c(=NC(=O)c2ccncc2)c(C#N)cc2c(=O)n3cccc(C)c3nc21	6	0.43	-13	-343	-4	20*
CC(C)N=c1cc2n(-c3ccc(Cl)cc3)c3ccccc3nc-2cc1Nc1ccc(Cl)cc1	-5	0.71	98*	1	-12	-0.75
O=C(Cn1ccc2ccccc2c1=O)NCCC(=O)N1CCN(c2cccc(C(F)(F)F)c2)CC1	-12	-0.95	-6	0	33	3.3
COc1ccc(C2CC(=O)C3=C(C2)Nc2ncnn2C3c2ccccc2)cc1 (configuration not stated)	-4	-0.0017	91*	2	-1	-0.87
